IL-1B inflam inh: qHTS for Inhibitors of Inflammasome Signaling: IL-1-beta AlphaLISA Primary Screen; THP-1 LPS/ATP IL-1B secretion, AlphaLISA, 16 h; stronger effect = lower value; activity change, % at 57.5 µM; 360,000 tested, 4.7% active; AID 743279, 2014; in the data active means activity change below about -50%; inconclusive means mostly about -30% to -49%
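THP-1 cells pretreated 1 hr with compounds (up to 57.5 uM final), then stimulated with LPS (250 ng/mL final) plus ATP (1.25 mM final); secreted IL-1B measured by AlphaLISA after 16 hr, decreased signal indicating inhibition.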
TDP1 cell CPT: qHTS for Inhibitors of human tyrosyl-DNA phosphodiesterase 1 (TDP1): qHTS in cells in presence of CPT. chicken DT40 Tdp1-/-;hTDP1 cells + 20 nM CPT, ATP luminescence, 48 h. Potency, µM (highest dose often 46.2 µM), for the others: at the top dose activity change, negative = growth inhibition, actives largely listed as inhibitors. 420,000 tested, 12% active. AID 686979, 2013; further: potency means the concentration at half of the fitted maximal effect; nearly all actives have a fitted effect of over 55% in size
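Chicken DT40 Tdp1-/- cells stably complemented with human TDP1 were seeded at 400 cells/well in medium containing 20 nM camptothecin, exposed to pin-transferred compounds, and grown at 37 °C for at least 48 hr. Viability was read as ATP luminescence.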
TDP1 block: qHTS Assay for Inhibitors of Tyrosyl-DNA Phosphodiesterase (TDP1); Tyrosyl-DNA phosphodiesterase 1 (Homo sapiens), Q9NUW8; recombinant TDP1, AlphaScreen DNA substrate cleavage; Potency, µM (series often up to 130 µM), without a hit: top-dose activity change, negative = inhibition, most hits filed as inhibitors; 350,000 tested, 0.28% active; AID 485290, 2010; further: potency means the concentration at half of the fitted maximal effect; nearly all actives have a fitted effect of over 40% in size
Target sequence (Q9NUW8 whole entry, looked up): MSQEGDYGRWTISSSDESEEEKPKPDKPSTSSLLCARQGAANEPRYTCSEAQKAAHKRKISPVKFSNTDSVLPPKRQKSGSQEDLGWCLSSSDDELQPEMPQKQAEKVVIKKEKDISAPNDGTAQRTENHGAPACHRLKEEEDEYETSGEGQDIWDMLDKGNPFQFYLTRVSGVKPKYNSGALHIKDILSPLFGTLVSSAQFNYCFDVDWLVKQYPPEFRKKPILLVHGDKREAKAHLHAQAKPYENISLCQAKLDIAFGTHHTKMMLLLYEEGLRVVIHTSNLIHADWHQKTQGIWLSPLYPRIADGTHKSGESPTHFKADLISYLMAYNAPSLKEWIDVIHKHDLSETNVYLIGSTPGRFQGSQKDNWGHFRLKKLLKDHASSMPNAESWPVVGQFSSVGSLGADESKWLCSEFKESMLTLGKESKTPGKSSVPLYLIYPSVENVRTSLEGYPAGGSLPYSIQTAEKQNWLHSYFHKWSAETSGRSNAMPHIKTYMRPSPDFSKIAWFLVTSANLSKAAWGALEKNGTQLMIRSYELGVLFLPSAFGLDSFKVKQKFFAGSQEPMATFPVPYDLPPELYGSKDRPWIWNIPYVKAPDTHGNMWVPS
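Recombinant E. coli-expressed Tdp1 (1 nM) preincubated with compound 15 min at RT, then 5'-biotin/3'-phosphotyrosine-FITC DNA substrate (15 nM) added for 5 min. AlphaScreen beads (10 ug/ml) added, 10 min RT; tyrosine-FITC cleavage read as signal loss.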
DT40 TDP1 no CPT: qHTS for Inhibitors of human tyrosyl-DNA phosphodiesterase 1 (TDP1): qHTS in cells in absence of CPT | DT40 Tdp1-/- hTDP1 cells, no CPT, ATP luminescence, 48 h | 420,000 tested, 15% active | AID 686978, 2013 | Potency, µM (series often up to 46.2 µM), for the others: at the top dose activity change, negative = growth inhibition, most hits filed as inhibitors; further: potency means the concentration at half of the fitted maximal effect; nearly all actives have a fitted effect of over 55% in size
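A cellular qHTS used chicken DT40 cells lacking endogenous Tdp1 but carrying stably transfected human TDP1. Compounds were applied without camptothecin, and cell growth kinetics were judged by ATP-dependent luminescence after ≥48 hr.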
Giardia kill: Small Molecules that selectively kill Giardia lamblia: qHTS; Giardia lamblia trophozoite viability; activity change, % at 7.66 µM, hits read low; 340,000 tested, 0.15% active; in the data active means activity change below about -80%; inconclusive means between about -30% and that limit;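 further: parasites exposed to compound for two days anaerobically before the ATP read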
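Killing of trophozoites was scored by loss of ATP luminescence after a 48 hrs anaerobic exposure to compounds at 37 deg C, using 100 cells per well.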
ELG1 repair inh: qHTS screen for small molecules that inhibit ELG1-dependent DNA repair in human embryonic kidney (HEK293T) cells expressing luciferase-tagged ELG1 | HEK293T ELG1-luciferase reporter, luminescence, 16 h; DNA damage induced by 5-fluorouridine | Potency, µM (titrated, usually from 46.1 µM), for inactives: at the top dose activity change, negative = inhibition, most hits filed as inhibitors | 330,000 tested, 2.3% active; further: potency means the concentration at half of the fitted maximal effect; nearly all actives have a fitted effect of over 55% in size
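DMSO vehicle served as the neutral condition. Each well held 2,000 cells given 5-fluorouridine plus compound; after 16 hr at 37 °C/5% CO2, ONE-Glo was added and luciferase measured 30 min later.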
* marks the source's active call; other numbers are inactive results; ? = inconclusive; . = no result shown; [ ] = another dose, or the depositor's remark. This is a sample that favours compounds with a hit; in the whole collection about 19% have one here. Unless noted, the call rests on the fitted dose curve; in most records, active means well fitted curve in the direction sought with a large enough effect; inconclusive means small, poorly fitted or top-dose-only effect, or another doubt; inactive means no such curve, though single readings can be large; an effect the other way counts as inactive or inconclusive. On the % scale 0 is the no-effect control and ±100 the full control effect.

SMILES	IL-1B inflam inh	TDP1 cell CPT	TDP1 block	DT40 TDP1 no CPT	Giardia kill	ELG1 repair inh
O=C(c1cccc(F)c1)N1CCC2(CCCN(c3ccncc3)C2)CC1	.	-5%	.	?	.	.
CCc1cccc(C)c1NC(=S)NCC1CCN(c2ccc(OC)cc2)C1 (centres undefined)	-67*	21µM*	11%	21µM*	27	?
O=C(Nc1cc(Cl)ccc1N1CCOCC1)c1ccc(N2CCCCC2)c([N+](=O)[O-])c1	-6	?	.	?	50	.
Fc1ccccc1N1CCN(c2nccn3nc(-c4ccc(Br)cc4)cc23)CC1	.	-1%	5%	12%	.	.
CSc1cccc(Nc2cc(C(=O)NCCCN(C)c3ccccc3)c3ccccc3n2)c1	.	15µM*	6%	13µM*	.	.
Cc1ccc(SCc2nc(-c3ccc(C(=O)NCCc4ccc(Cl)cc4)cc3)oc2C)cc1	.	?	6%	?	.	.
C[C@@H]1CN([C@H](C)CO)C(=O)c2cc(Br)cnc2O[C@H]1CN(C)C(=O)CC1CC1	8	-21%	.	6%	.	.
COCCNc1nc(NCc2cccc(OC)c2OC)c2sccc2n1	26	?	.	12µM*	.	.
N#Cc1c(N)nc(SCc2ccccc2)c(C#N)c1-c1ccco1	-73*	?	0%	?	1	?
CCOc1ccc(CCNC(=O)C2CCCN2C(=O)OCc2ccccc2)cc1OCC (centres undefined)	3	-16%	2%	?	-10	16%
COc1ccc(C2c3cc(OC)c(OC)cc3CCN2S(C)(=O)=O)cc1OC (centres undefined)	38	16µM*	-1%	21µM*	12	?
CCN(CC)S(=O)(=O)c1ccc(C)c(NC(=S)N2CCN(c3ccccn3)CC2)c1	-73*	18µM*	.	15µM*	3	16µM*
O=C(NCc1ccccc1)c1ccc(CS(=O)(=O)Cc2ccccc2F)o1	25	-38%	6%	?	-1	?
CCn1c(O)c(N=NC(=O)CNC(=O)c2ccccc2F)c2ccccc21	0	?	0%	?	-16	-28%
COc1ccccc1N1C(N)=NC(N)=NC1(C)C	24	-10%	5%	?	22	-10%
Cc1ccc2cc3cc(C(=O)N(C)c4ccccc4C)oc3nc2c1	.	?	2%	?	.	.
C1=C(CCNc2ncnc3c2[nH]c2ccccc23)CCCC1	-84*	0.73µM*	7%	0.41µM*	2	18%
N#Cc1ccc(/C=C/C(=O)c2cccnc2)cc1	?	10µM*	8%	15µM*	-1	?
COc1ccccc1NC(=O)C1CCN(S(=O)(=O)c2ccc3c(c2)CC(C)N3C(C)=O)CC1 (centres undefined)	36	?	2%	?	-1	-11%
Cc1ccc(OCC(=O)Nc2ccc3nc(Nc4cccc(Cl)c4)cc(C)c3c2)cc1	.	4%	9%	-1%	.	.
Cc1ccc(CNC(=O)CN2Cc3ccccc3C2=O)cc1	.	2%	4%	-13%	.	.
O=C(Nc1ccc2oc(-c3ccc4ccccc4c3)nc2c1)c1cc(Cl)ccc1Cl	.	?	3%[12.3 µM]	?	.	.
Cc1cc(C(=O)N/N=C/c2ccc(Cl)c([N+](=O)[O-])c2)c(C)n1-c1ccc(F)cc1	-53*	23µM*	11%	15µM*	-18	?
Clc1ccc(-c2cn(-c3ccc(Cl)cc3)c3[n+]2CCCCC3)cc1	-7	8.2µM*	-3%	7.3µM*	16	?
Cc1cc(Nc2cccc(C(F)(F)F)c2)nc2ccc(NC(=O)Cc3ccc(Cl)cc3)cc12	.	?	-1%	23µM*	.	.
SMILES	IL-1B inflam inh	TDP1 cell CPT	TDP1 block	DT40 TDP1 no CPT	Giardia kill	ELG1 repair inh
CN(C)c1ccc(C=C(c2nnnn2-c2ccccc2)c2nnnn2-c2ccccc2)cc1	-14	21µM*	-5%	16µM*	3	12µM*
C/C(=N\NC(=O)c1c([N+](=O)[O-])c(C)nn1C)c1ccc(NC(=O)c2ccc(C)o2)cc1	-9	-22%	2%	-17%	-11	?
CCOC(=O)N1CCc2c(sc3c2c(=O)n(-c2ccc(CC)cc2)c(=O)n3CC(=O)c2ccc(F)cc2)C1	.	13µM*	4%	?	.	.
Cn1c(N)c(C(=O)COC(=O)c2ccc(-c3ccccc3)cc2)c(=O)n(C)c1=O	19	?	-5%	?	-14	23µM*
COC(=O)C[C@H]1C=C[C@@H](NC(=O)NC2CCCCC2)[C@@H](CO)O1	11	5%	.	-2%	.	.
COc1ccc(NC(=O)Cn2c(=O)n(-c3cccc(C)c3)c(=O)c3c2c2cc(C)ccc2n3C)cc1OC	.	-6%	3%	?	.	.
S=c1[nH]nc(-c2ccco2)n1Cc1ccccc1	37	-8%	-3%	-3%	-6	?
COc1ccc(C(C(=O)NC(C)(C)C)n2c(=O)c(-c3ccco3)nc3ccccc32)cc1 (centres undefined)	-18	?	.	23µM*	.	.
S=C1NCCC12C(=S)Nc1ccccc12 (centres undefined)	-2	8%	.	7%	-29	.
CC1(C)N=C(N)N=C(N)N1c1cccc(C(=O)O)c1	-3	-4%	0%	-5%	-13	?
CCC(=O)N1CCc2cc(Br)cc(S(=O)(=O)NCc3ccccc3OC)c21	0	-9%	-5%	-26%	17	-2%
CCn1c(=O)n(CC)c2cc(N3CCCC3)c(NC(=O)c3ccccc3)cc21	?	21µM*	8%	9.2µM*	-1	?
CCOCCCNc1nc(C(F)(F)F)nc2c1nnn2Cc1ccccc1Cl	-20	18µM*	.	15µM*	0	18µM*
COc1ccc(C2=C(C)C(N3CCC(C(=O)Nc4ccc(F)cc4C)CC3)=NS2(=O)=O)cc1	.	-24%	5%	-15%	.	.
O=C(CCC(=O)N1CCN(c2ccccn2)CC1)c1cccs1	-28	?	2%	-19%	31	?
CCn1cc(CNC(=O)c2cc(-c3ccc(C)cc3)nc3ccc(Br)cc23)c(C)n1	.	6.5µM*	-4%	13µM*	.	.
COc1ccc(OC)c(NC(=O)CN2C(=O)CCc3cc(S(=O)(=O)N4CCCCC4)ccc32)c1	.	26µM*	6%	?	.	.

Screening data: PubChem BioAssay, National Center for Advancing Translational Sciences (NCATS)
